# Hits are enriched below; roughly 6% of the tested compounds scored in any of these assays.
# D1 antagonist: antagonists of human D1 dopamine receptor | P21728 | HEK293 TREx D1 cells, calcium flux, dopamine EC80; stronger effect = lower value | activity change, negative = inhibition, % at 10 µM | actives 3.2% (n = 360,000); in the data active = activity change below about -30%; also: % is scaled to controls: 0 for no effect and ±100 for the full control effect
#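 After overnight tetracycline induction at 30 C, force-coupled D1 HEK293 cells took up a no-wash calcium dye at room temperature. Compounds were added and monitored 180 s, and the response to EC80 dopamine was then recorded.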
# D1 agonist: human D1 receptor agonism. HEK293 T-REx D1 cells, calcium flux, agonist mode. activation, % at 2 µM. actives 1% (n = 360,000). P21728; in the data active = activation above about 30%; also: 0% is about no effect
#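 Tetracycline-induced HEK293 TREx D1 cells, force-coupled to calcium signalling, were dye-loaded with a no-wash calcium kit. Compound was pin-added after a 10 s baseline. Fluorescence was read kinetically at 1 cycle/s for 180 s, with calcium rises flagged as agonism.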
# D3 antag: D3 dopamine receptor (human) antagonism | D3R cells, DiscoveRx beta-arrestin luminescence, antagonist mode; stronger effect = lower value | max response, negative = inhibition, % | actives 2.5% (n = 360,000); in the data active = max response below about -50%; inconclusive = no clear call, values can overlap the other calls; also: % is scaled to controls: 0 for no effect and ±100 for the full control effect
# Target sequence (P35462 whole entry, looked up): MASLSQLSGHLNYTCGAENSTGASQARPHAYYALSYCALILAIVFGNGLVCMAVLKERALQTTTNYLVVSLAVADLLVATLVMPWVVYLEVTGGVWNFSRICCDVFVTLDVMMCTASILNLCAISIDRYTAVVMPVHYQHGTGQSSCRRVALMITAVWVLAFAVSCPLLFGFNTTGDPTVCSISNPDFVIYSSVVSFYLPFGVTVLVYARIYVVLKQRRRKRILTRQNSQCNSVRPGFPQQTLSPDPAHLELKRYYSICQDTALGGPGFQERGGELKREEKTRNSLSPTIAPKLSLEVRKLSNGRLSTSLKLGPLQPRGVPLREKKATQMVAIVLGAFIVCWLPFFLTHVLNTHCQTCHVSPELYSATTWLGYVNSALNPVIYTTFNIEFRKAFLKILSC
#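 Cells plated overnight at 1500 cells/well, then exposed to library compounds with dopamine controls for 90 minutes at 37 degrees C. DiscoveRx reagent added for 30–60 minutes at room temperature; luminescence read, quantitative HTS format.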
# D1 PAM: human D1 dopamine receptor positive modulation. HEK293 TREx D1 cells, calcium flux, dopamine EC20 potentiation. potentiation, % at 10 µM. actives 0.036% (n = 360,000); in the data active = potentiation above about 30%; also: 0% is about no effect
# D3 ag: agonists of human D3 dopamine receptor; P35462; D3R DiscoveRx beta-arrestin cells, luminescence, 90 min; max activation, %; actives 0.58% (n = 410,000); AID 652048; in the data active = max activation above about 30%; also: 0% is about no effect
#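 Agonist mode: compounds and dopamine controls were applied to plated cells for 90 min at 37 degrees C after an overnight attachment at 1500 cells/well. Luminescent read-out followed 30 - 60 minutes at room temperature with DiscoveRx detection reagent.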
# An asterisk follows results filed as active; ? = inconclusive; . = no result given; ! = a repeat was not active.
SMILES,D1 antagonist,D1 agonist,D3 antag,D1 PAM,D3 ag
Nc1ncnc2c1ncn2[C@@H]1O[C@H](CNC(=O)[C@@H](N)CO)[C@@H](O)[C@H]1O,.,.,-13,.,5
COC(=O)C1=C(C)N(Cc2ccccc2)C(=S)N[C@H]1c1ccccc1,3,3,-22,-6,-15
O=[N+]([O-])c1ccc(NN=Cc2ccccc2)nc1,.,.,-19,.,-9
NNCCc1ccccc1,-8,2,-113*,-4,-21
CN(C)c1cc[n+](CC(=O)Nc2ccc(Cl)cc2)cc1,13,6,-20,-8,-17
Cc1onc(-c2ccccc2)c1C(=O)NCc1cccnc1,4,2,-75*,-1,2
C/C=C/c1ccc(OCCN2CCc3ccccc3C2)c(OC)c1,-24,-1,-76*,-14,-20
COc1cc(C2CC(=O)Nc3c2c(=O)n(C)c(=O)n3C)cc(OC)c1OC (stereo not drawn),4,0,.,-3,2
Cc1ccc(-n2ncc3c(NCCc4ccccc4)ncnc32)cc1C,-59*,6,.,-4,-1
CCN(CC(=O)Nc1ccc([N+](=O)[O-])cc1OC)c1ccccc1,-3,5,-68*,1,-2
CC(=O)N1CCc2c(sc3c2c(=O)n(-c2ccccc2)c(=O)n3CC(=O)Nc2ccccc2)C1,2,2,.,0,8
Cc1ccc([N+](=O)[O-])cc1N/C=C1\CCCCC1=O,13,37*,4,-4,1
Cc1nn2c(-c3ccco3)ccnc2c1-c1ccc(F)cc1,-6,0,.,-6,8
CCOc1ccc(S(=O)(=O)Nc2cc(Cl)ccc2OC)c2cccnc12,1,2,.,-2,0
N#Cc1nc(Nc2cccc(F)c2)nc(NC2CCCC2)n1,-34*,14,.,-6,.
CC(=O)N1c2ccc(S(=O)(=O)NCC3CCC(C(=O)NCCC(C)C)CC3)cc2CC1C (stereo not drawn),10,1,.,-6,-4
N#CC(OC(=O)c1ccccc1)c1cccc([N+](=O)[O-])c1 (stereo not drawn),.,.,-25,.,-5
CCOC(=O)c1c(C)cc2c(CO)n[nH]c(=O)c2c1C,.,.,8,.,5
COc1ccccc1CC(=O)NCc1nn(-c2ccccc2)nc1C,-1,2,10,5,0
O=C(Cn1nc(Cc2cccnc2)c2ccccc2c1=O)Nc1ccc2c(c1)OCO2,15,0,0,6,-4
Cc1ccc2nc3c(cc(C(=O)NCc4ccco4)c(=N)n3C3CCCC3)c(=O)n2c1,9,39*,.,.,.
CCC1(c2ccc(OC)cc2)NC(=O)N(CC(=O)N2CCc3ccccc32)C1=O (stereo not drawn),6,39*,18,-5,3
COc1ccccc1NC(=S)N(Cc1cccs1)C1CCCC1,-4,0,-4,-1,-2
CN(C)CC/C=C1/c2ccccc2COc2ccccc21,-74*,9,.,-4,.
COc1ccccc1-c1cc2nc(C)c(CCC(=O)NCCc3ccc(SC)cc3)c(C)n2n1,-47*,8,.,-6,6
SMILES,D1 antagonist,D1 agonist,D3 antag,D1 PAM,D3 ag
CCCCN(C=O)c1c(CC)nc2c(OCc3ccccc3C)cccn12,.,.,-3,.,-3
CCCCSCCCNC(=O)c1cn(C)c2ccc(S(=O)(=O)N3CCCCC3)cc2c1=O,-2,1,.,-1,2
CSCCC(NC(=O)c1cccc(S(=O)(=O)N2CCOCC2)c1)C(=O)Nc1ccc(F)cc1 (stereo not drawn),8,3,-24,-2,-10
CC(C)C(=O)OCCN=C1NS(=O)(=O)c2ccccc21,-36*,3,6,-6,-5
CCC(C)NCCOCCOc1ccc(Cl)c(C)c1C (stereo not drawn),-4,34*,-64*,-3,-13
CN(C)CCN(Cc1ccccc1)C(=O)c1[nH]c(C(F)(F)F)nc1-c1ccccc1,.,.,0,.,39*
CCOc1cccc(OCCCCN2CCCCC2)c1,12,5,-66*,-4,-13
Cc1ccc(NC(=O)C2CCCN(S(=O)(=O)c3c(C)n[nH]c3C)C2)cc1C (stereo not drawn),-10,1,.,-3,-11
Cc1nc(-c2cccc(NC(=O)c3cccc(S(=O)(=O)N4CCCC4)c3)c2)cs1,-32*,2,25,1,-14
COc1ccc(CN2C(=O)N(c3cccc(C)c3)C(=O)C2CC(=O)Nc2ccc(F)cc2)cc1OC (stereo not drawn),-16,0,.,-2,-7
Cc1cc(C)c(C)c(OCCNCc2ccccc2)c1,5,24,-77*,-3,-12
CCCCC/C(=N\NC(=O)CCC(=O)NCc1ccccc1)c1ccccc1,-4,1,13,-4,0
COc1ccc(NC(=O)CSC2=Nc3ccccc3C3=NC(CCC(=O)NC4CCCCC4)C(=O)N23)cc1Cl (stereo not drawn),-20,1,.,-3,5
O=C(Nc1nnc(SCC(=O)N2CCCC2)s1)C1CC(=O)N(c2ccc(F)cc2)C1 (stereo not drawn),-18,3,1,-4,3
CCCCNCCOCCOc1ccc(F)cc1,-25,2,-54*,-10,-21
COc1ccccc1C(c1nnnn1Cc1ccccc1)N1CCN(c2nc3ccccc3s2)CC1 (stereo not drawn),27,3,-8,-4,4
O=C(Nc1ccc(Cl)cc1)NC1CCCCC1Cc1ccco1 (stereo not drawn),-34*,5,37,-9,-6
O=C(c1ccco1)N(Cc1cccs1)c1ccc(F)cc1,-16,-2,.,2,4
O=C1C2C3C=CC(C3)C2C(=O)N1/N=C/c1ccc(-c2ccccc2[N+](=O)[O-])o1 (stereo not drawn),8,1,-12,-6,-19
Cc1ccc2oc3c(c(=O)c2c1)C(c1ccccc1F)N(CCCN1CCOCC1)C3=O (stereo not drawn),0,0,.,0,-22
Cn1c(=O)c2[nH]c(N=NNc3ccccc3F)nc2n(C)c1=O,-8,2,17,7,15
CCc1cccc(NC(=O)C(Cc2ccccc2)NS(=O)(=O)c2ccc3c(c2)oc(=O)n3C)c1 (stereo not drawn),-11,31*,.,-3,2
CN(CCOc1ccc(Cl)cc1)C(=O)c1ccc(S(=O)(=O)N2CCOCC2)cc1,-39*,22,15,-1,5
Cc1nc2scc(-c3ccc(C(C)(C)C)cc3)c2c(=O)n1N,-25,14,55,-2,31*
CN(CC(=O)Nc1cccc(F)c1)C(=O)c1ccc2c(=O)n3c(nc2c1)CCC3,-13,1,9,-3,2
Brc1cc2[nH]cnc2c2ccccc12,-4,4,19,9,46*

# Screening data from PubChem BioAssay.
